Assay results published in PubChem BioAssay AID1347420 (Sanford-Burnham Center for Chemical Genomics, 2020).
Where “and” joins values, the source holds several entries; their conditions need not be identical. Identical values can stand only once. In all, about 1,300 compounds went through this assay and about 980 (75%) were called active. Roughly 4% stayed inconclusive and do not appear here. The list shows a part of the results.

target: Sulfhydryl oxidase 1 (Homo sapiens) (UniProt O00391); test: inhibition of human sulfhydryl oxidase QSOX1 – biochemical, HyperBlu H2O2 luminescence, HTS, primary screen (AID 1347420); conditions: recombinant QSOX1, HyperBlu H2O2 luminescence; at 12.5 µM; hits give high values; active = any value above zero; also: values above 100% were filed as inconclusive
Sequence (O00391 whole entry, looked up): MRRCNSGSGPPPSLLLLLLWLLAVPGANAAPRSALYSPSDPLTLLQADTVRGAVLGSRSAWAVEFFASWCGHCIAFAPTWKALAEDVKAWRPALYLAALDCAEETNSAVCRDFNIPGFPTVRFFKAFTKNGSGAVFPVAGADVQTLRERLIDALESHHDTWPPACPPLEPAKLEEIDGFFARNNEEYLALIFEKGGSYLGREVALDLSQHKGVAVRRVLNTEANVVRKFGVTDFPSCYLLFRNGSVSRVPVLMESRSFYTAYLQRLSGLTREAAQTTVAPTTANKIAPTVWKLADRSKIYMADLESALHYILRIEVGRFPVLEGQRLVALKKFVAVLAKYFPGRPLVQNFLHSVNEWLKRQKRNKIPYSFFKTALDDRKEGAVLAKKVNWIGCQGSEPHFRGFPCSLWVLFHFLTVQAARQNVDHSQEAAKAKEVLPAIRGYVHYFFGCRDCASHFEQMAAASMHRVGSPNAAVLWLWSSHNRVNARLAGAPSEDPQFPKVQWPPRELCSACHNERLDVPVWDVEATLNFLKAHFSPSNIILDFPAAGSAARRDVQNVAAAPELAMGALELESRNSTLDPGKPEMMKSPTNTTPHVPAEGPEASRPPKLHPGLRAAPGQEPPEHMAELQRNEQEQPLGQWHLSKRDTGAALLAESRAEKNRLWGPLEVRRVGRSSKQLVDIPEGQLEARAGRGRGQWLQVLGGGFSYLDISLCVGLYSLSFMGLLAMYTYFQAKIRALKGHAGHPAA

inhibition, inactive:
CN1CCC(=C2c3ccccc3C=Cc3ccccc32)CC1 -2.7%
CC(C)(CO)Cc1cc(C(C)(C)C)c(O)c(C(C)(C)C)c1 -2.3%
CC(=O)O[C@H]1Cc2ccccc2N(C(N)=O)c2ccccc21 -8.4%
COC(=O)c1c(C)[nH]c(C)c1C(=O)c1ccccc1Cc1ccccc1 -0.5%
CCCCC/C=C\CC(O)/C=C/c1cccc(CC(O)CCCCO)n1 (stereo not drawn) -9.6%
Oc1ccc(/C=C/c2ccc(/C=C/c3ccc(O)cc3)c(Br)c2)cc1 -1.9%
NCCNC(=O)c1ncsc1-c1cccc(F)c1 -11.5%
NCC(O)(CS(=O)(=O)O)c1ccc(Cl)cc1 (stereo not drawn) -0.3%
C=C[C@@]1(C)CC(=O)[C@]2(O)[C@@]3(C)[C@H](O)CCC(C)(C)[C@@H]3[C@H](O)[C@H](OC(C)=O)[C@@]2(C)O1 -4.2%
C=CC(N)CCC(=O)O (stereo not drawn) -9.5%
N[C@@H](Cc1ccc(F)cc1)C(=O)O -2.9%
CN1CCN(CC(=O)N2c3ccccc3C(=O)Nc3cccnc32)CC1 -3.2%
O=C(O)CCc1nc(-c2ccccc2)c(-c2ccccc2)o1 -0.1%
CSc1ccc(C(=O)c2[nH]c(=O)[nH]c2C)cc1 -9%
O=C(O)[C@@H]1C[C@H](C(=O)O)N1 -18.8%
N[C@@H]1CONC1=O -0.9%
CC(=O)O[C@H]1C(=O)[C@@]2(C)C([C@H](OC(=O)c3ccccc3)[C@]3(O)C[C@H](OC(=O)[C@H](O)[C@@H](NC(=O)c4ccccc4)c4ccccc4)C(C)=C1C3(C)C)[C@]1(OC(C)=O)CO[C@@H]1C[C@@H]2O (stereo partly drawn) -4.9%
CN1CC(=O)N/C1=N\C(=O)Nc1cccc(Cl)c1 -0.6%
CCN(CC)c1ncnc2c1ncn2[C@@H]1O[C@H](COP(=O)(O)OP(=O)(O)C(Br)(Br)P(=O)(O)O)[C@@H](O)[C@H]1O -3%
O=C1NC(=O)/C(=C/c2ccc(-c3ccc(F)cc3O)o2)S1 0%
CCCCCN(C)CCC(O)(P(=O)(O)O)P(=O)(O)O -4.8%
COc1ccc(Cc2nccc3cc(OC)c(OC)cc23)cc1OC -10.3%
C#CCN(C)Cc1ccccc1 -4.3%
Cc1cnc(C(=O)NCCc2ccc(S(=O)(=O)NC(=O)NC3CCCCC3)cc2)cn1 -6.9%
CCOC(=O)C1=C(C)NC(C)=C(C(=O)OCC)C1c1c(F)c(F)c(F)c(F)c1F -4.7%
Cn1c(=O)[nH]c2ncn(C)c2c1=O -0.4%
c1ccc2nc(C3=NCCN3)ccc2c1 -4.5%
CCNc1nc2c(ncn2[C@H]2C[C@H](O)[C@@H](CO)O2)c(=O)[nH]1 -2.5%
CCO/C([O-])=N/c1c[n+](N2CCOCC2)no1 -0.8%

inhibition, active:
Cc1nc2c([nH]1)c(=O)n(C)c(=O)n2Cc1ccco1 10.1%
CCCCC#Cc1nc(NC)c2ncn([C@@H]3O[C@H](CO)C(O)[C@@H]3O)c2n1 (stereo partly drawn) 20.2%
CN1C2CCC1CC(OC(=O)C(O)c1ccccc1)C2 (stereo not drawn) 6.4%
Nc1nc(O)c2nc(Br)n(C3OC4COP(=O)(O)O[C@@H]4C3O)c2n1 (stereo partly drawn) 9.3%
CCn1cc(C(=O)O)c(=O)c2cc(F)c(N3CCNC(C)C3)c(F)c21 (stereo not drawn) 12.8%
CC(C)(C)c1ccc(C(O)CCCN2CCC(C(O)(c3ccccc3)c3ccccc3)CC2)cc1 (stereo not drawn) 6.1%
CCCCCCCC/C=C\CCCCCCCC(=O)NCCc1ccc(O)c(O)c1 1.1%
CC[C@@H](CO)Nc1nc(NCc2ccccc2)c2ncn(C(C)C)c2n1 24.9%
CCOC(=O)C1=C[C@]2(CC)CCCN3CCc4c(n1c1ccccc41)[C@@H]32 8.5%
O=C1CCC(N2C(=O)c3ccccc3C2=O)C(=O)N1 (stereo not drawn) 3%
COCc1nc2c([nH]1)c(=O)n(C)c(=O)n2CC(C)C 3%
Cc1ccc(S(=O)(=O)NC(=O)NN2CCCCCC2)cc1 49.9%
Nc1nc(SCc2ccc([N+](=O)[O-])cc2)c2ncn([C@@H]3O[C@H](CO)[C@H](O)C3O)c2n1 (stereo partly drawn) 33.7%
Cc1ccc(O)c(N=Nc2ccccc2)n1 30.2%
CC(=O)OCC1=C(C(=O)O)N2C(=O)[C@@H](NC(=O)Cc3cccs3)[C@H]2SC1 11.8%
CCN(Cc1ccncc1)C(=O)C(CO)c1ccccc1 (stereo not drawn) 1.5%
CN(C)c1nc(N)c(C(=O)N=C(N)N)nc1Cl 10.2%
COC(=O)Nc1nc2ccc(C(=O)c3cccs3)cc2[nH]1 12.3%
C[C@](N)(Cc1ccc(O)cc1)C(=O)O 2.9%
O=C1NCN(c2ccccc2)C12CCN(CCCC(c1ccc(F)cc1)c1ccc(F)cc1)CC2 9.4%
O=C(O)c1cc2cc(F)ccc2[nH]1 1%
N=C(N)N1CCc2ccccc2C1 18.5%
O=C(c1ccccc1)c1ccc2n1CCC2C(=O)O (stereo not drawn) 12.6%
OC[C@H]1O[C@@H](n2cnc3cncnc32)[C@H](O)[C@@H]1O 17%
NCC(O)C1CCCCCCC1 (stereo not drawn) 18.4%
Cc1ccc(S(=O)(=O)/C=C/C#N)cc1 10.5%
O=c1onc2cnc3ccccc3n12 6.8%
O=C(c1ccc(OCCCc2cnc[nH]2)cc1)C1CC1 8%
Oc1ccc(C2CNCc3sccc32)cc1O (stereo not drawn) 68.4%
CCCCNc1c(C(=O)OCC)c(C)nc2c1cnn2CC 12.7%
Clc1nccc2c1ccc1ccccc12 5.5%
O=C(O)c1cc2cc(Cc3cccnc3)ccc2o1 12.1%
O=[N+]([O-])c1cccc2cn[nH]c12 16.8%
C[C@]12CC[C@@H]3c4ccc(O)cc4C[C@@H](CCCCCCCCCS(=O)CCCC(F)(F)C(F)(F)F)[C@H]3[C@@H]1CC[C@@H]2O (stereo partly drawn) 22.3%
CN(C)CCOC(C)(c1ccccc1)c1ccccn1 (stereo not drawn) 6.5%
O=C1NCC2(CCN(CCc3ccccc3)CC2)O1 10.5%
NC[C@H]1O[C@@H](n2cnc3c(N)ncnc32)[C@H](O)[C@@H]1O 16.1%
Cc1ccc2c(c1)C(N1CCN(C)CC1)=Nc1cccnc1N2 42.7%
CC(C)NCC(O)c1ccc(O)c(O)c1 (stereo not drawn) 29% and 11.6%
Nc1ncnc2c1nc(Br)n2C1OC2COP(=O)(O)O[C@@H]2C1O (stereo partly drawn) 4.7%
CO/N=C(\C(=O)N[C@@H]1C(=O)N2C(C(=O)O)=C(COC(C)=O)CS[C@H]12)c1csc(N)n1 26.2%
CCCNC(=O)NS(=O)(=O)c1ccc(Cl)cc1 0.5%
C=CCN1CCc2c(cc(O)c(O)c2Cl)C(c2ccccc2)C1 (stereo not drawn) 84.4%
O=C(c1ccc2c(c1)OCCO2)N1CCCCC1 5.6%
N#Cc1cc([N+](=O)[O-])c2sc(C(N)=O)[n+]([O-])c2c1 25.4%
CCOC(=O)C1=C(C)NC(C)=C(C(=O)OC)C1c1cccc(Cl)c1Cl (stereo not drawn) 6.3%
NCCCCN 14.6%
Nc1c2c(nc3ccccc13)CCCC2O (stereo not drawn) 4%
Cc1cc2c(cc1Cl)N(C(=O)Nc1ccnc3ccccc13)CC2 52.9%
O=C(C1CCCCC1)N1CC(=O)N2CCc3ccccc3C2C1 (stereo not drawn) 8%
N#Cc1cc2nc(O)c(O)nc2cc1[N+](=O)[O-] 69.8%
CCCOc1ccccc1-c1nc2n[nH]nc2c(=O)[nH]1 15.8%
CCCn1cnc2c1c(=O)n(CCCCC(C)=O)c(=O)n2C 5.2%
CCCc1c(OCCCOc2ccc(OCC(=O)O)cc2)ccc(C(C)=O)c1O 17.6%
Cc1nnc(SCC2=C(C(=O)O)N3C(=O)[C@@H](NC(=O)Cn4cnnn4)[C@H]3SC2)s1 10.4%
O=c1oc(Cl)c(Cl)c2ccccc12 15%
Nc1ccc(N2C(=O)c3ccccc3C2=O)c(Cl)c1 7.7%
CCSC(=N)N 3%
C=Cc1c(C)c2cc3[nH]c(cc4nc(cc5nc(cc1[nH]2)C(C)=C5CCC(=O)O)C(CCC(=O)O)=C4C)c(C)c3C=C 29.8%
O=C(O)C1CCCNC1 (stereo not drawn) 13.4%
CN(C)CCCC1(c2ccc(F)cc2)OCc2cc(C#N)ccc21 (stereo not drawn) 8.6%
CC[C@@H](C)[C@H]1O[C@]2(CC[C@@H]1C)C[C@@H]1C[C@@H](C/C=C(\C)[C@@H](O[C@H]3C[C@H](OC)[C@@H](O[C@H]4C[C@H](OC)[C@@H](O)[C@H](C)O4)[C@H](C)O3)[C@@H](C)/C=C/C=C3\CO[C@@H]4[C@H](O)C(C)=C[C@@H](C(=O)O1)[C@]34O)O2 10.8%
CC1=C(C)C(=O)C(CCCCC#CCCCC#CCO)=C(C)C1=O 32.9%
Cc1nc2ccccn2c(=O)c1CCN1CCC(C(=O)c2ccc(F)cc2)CC1 5.5%
N=S(=O)([O-])Cc1noc2c1C=C[C+]=C2 9.3%
O=C(O)CCCCCCCC(=O)O 11.4%
CC(C)(C)NCC(O)COc1cccc2[nH]c(=O)[nH]c12 (stereo not drawn) 14%
CCCNC(C)C(=O)Nc1ccccc1C (stereo not drawn) 3.1%
Nc1ncnc2c1ncn2C1CCCC1 12.4%
CCn1c(=O)[nH]c2cc(Cl)c(Cl)cc21 20.4%
CC(=O)O[C@H]1CC2(C)[C@@H](C[C@@H](O)[C@H]3[C@@]4(C)CC[C@@H](O)[C@@H](C)[C@@H]4CC[C@@]32C)/C1=C(/CCC=C(C)C)C(=O)O (stereo partly drawn) 15.9%
Cn1c(=O)c2[nH]c(-c3ccccc3)nc2n(C)c1=O 14.7%
CCCn1c(=O)c2[nH]c(C3CCCC3)nc2n(CCC)c1=O 5.5%
CN1CCc2cc(NC(=O)Nc3cccnc3)ccc21 16.5%
CC(C)N(CCC(=O)c1ccc2ccccc2c1)Cc1ccccc1 5.9%
CCCC[C@@]1(C2CCCC2)Cc2cc(OCC(=O)O)c(Cl)c(Cl)c2C1=O 25.1%
CNCCCN1c2ccccc2CCc2ccccc21 34.2%
Nc1ncnc2c1ncn2[C@@H]1O[C@H](CO)[C@H](O)C1O (stereo partly drawn) 13.8%
CC(=O)CCCCn1c(=O)c2c(ncn2C)n(C)c1=O 13.8%
NCCCC(=O)O 25.9%
NNc1nncc2ccccc12 92.6%
Nc1c2c(nc3ccccc13)CCCC2 20.5%
c1ccc(C(NCCNC(c2ccccc2)c2ccccc2)c2ccccc2)cc1 7.6%
N[C@@H](Cc1c[nH]c2ccc(O)cc12)C(=O)O 45.4%
CC[C@H](NC(=O)c1c(C)c(-c2ccccc2)nc2ccccc12)c1ccccc1 9.3%
COc1cc(C(O)C(=O)O)ccc1O (stereo not drawn) 12.1%
Cc1cccc(C2CN(C)CCc3c2cc(O)c(O)c3Cl)c1 (stereo not drawn) 97.2%
C[C@]12CC[C@@H]3c4ccc(O)cc4CC[C@H]3[C@@H]1CCC2=O 22.4%
O=C(O)/C=C/c1ccc(O)c(O)c1 74.3%
